The structures appear in SMILES notation. Results filed as inconclusive are left out. Where a call stands in place of a potency, no number is given. Active and inactive are the calls of the source. Calls follow the shape of the dose curve; as a rule, active = well fitted inhibition curve with a large enough effect; inconclusive = small, poorly fitted or top-dose-only effect; inactive = flat fitted curve, though single readings scatter.
Potency is read from the fitted curve at half-maximal effect.

A short description of this assay: P-glycoprotein substrates identified in KB-8-5-11 adenocarcinoma cell line, qHTS therapeutic library screen (AID 1346987). Also: nearly all actives have a fitted effect of over 65% in size. To be noted: KB-8-5-11 (P-gp overexpressing) viability, CellTiter-Glo, 72 h; series mostly up to 44.5 µM. From the text:
The ATP-binding cassette transporters P-glycoprotein (P-gp) is known to limit brain penetration of many chemotherapy drugs. […] As such, we developed a high-throughput screen (HTS) to identify substrates of P-gp from a series of chemical libraries including the National Center for Advancing Translational Sciences Pharmaceutical Collection NPC, 2,816 compounds), testing a total of 10,804 compounds, most of which have known mechanisms of action. We used the CellTiter-Glo viability assay to test library compounds against the parental KB-3-1 human cervical adenocarcinoma cell line and the colchicine-selected sub-line KB-8-5-11 that over-expresses P-gp. KB-8-5-11 cells were also tested in the presence of a P-gp inhibitor (tariquidar) to assess reversability of transporter-mediated resistance. Of the tested compounds, a total of 90 P-gp substrates were identified including 55 newly identified P-gp substrates. Substrates were confirmed using an orthogonal killing assay against HEK-293 cells transfected with P-gp. As exemplars, we confirmed that […] (cyclin-dependent kinase inhibitor); AT9283, (Janus kinase 2/3 inhibitor); ispinesib (kinesin spindle protein inhibitor); gedatolisib (PKI-587, phosphoinositide 3-kinase/mammalian target of rampamycin inhibitor); GSK-690693 (AKT inhibitor); and KW-2478 (heat shock protein 90 inhibitor) were substrates , and direct ATPase stimulation was assessed. ABCG2 was also found to confer high levels of resistance to AT9283, GSK-690693 and gedatolisib, while ispinesib, AT7519 and KW-2478 were weaker substrates.
The HeLa derivative cell line, KB-3-1, and its colchicine-selected, P-gp-overexpressing subline, KB-8-5-11 were maintained in DMEM with 10% FCS and Pen/Strep with glutamine at 37 degree C in 5% CO2. For KB-8-5-11 cells, colchicine was added to the medium at a concentration of 100 ng/mL. HEK-293 cells transfected with empty vector (pcDNA) or vector containing human ABCB1 (MDR-19) or ABCG2 (R-5) have been described previously (Robey, Lin, Qiu, Chan & Bates, 2011) and were maintained in EMEM supplemented with 10% FCS, Pen/Strep and glutamine with 2 mg/ml G418 to select for the expression of the transporter. Cultures were confirmed to be free of mycoplasma infection using the MycoAlert Mycoplasma Detection Kit (Lonza, Walkersville, MD). For the screen, assay medium was identical to culture medium except for KB-8-5-11 where colchicine was excluded from the medium.
All cell lines were plated into 1536-well plates at 500 cells/well in 5 uL media. Compounds were then pinned in dose-response using a 1536-head pin tool (Kalypsis, San Diego, CA) and plates were incubated at 37 degree C in 5% CO2 for an additional 72 h. CellTiter-Glo reagent (Promega) was dispensed into the wells, incubated for 5 min and luminescence was read on a ViewLux instrument (Perkin-Elmer). Cytotoxic compounds were defined as those that yielded a curve class of -1.1, -1.2, -2.1, -2.2, -2.3, or -2.4, a maximum response of >50% and an AC50 of < 10 uM. Cherry-picked hits from screening analysis were tested with both the KB pair of cell lines, and the pcDNA (empty vector control) and MDR-19 (P-gp overexpressing) pair were tested, in the absence and presence of tariquidar.
A general note: In qHTS, concentration-response curves come from the screen itself.
With `C[C@@H]1C[C@@H](O)[C@]2(O)O[C@@H]3C[C@@]4(C=O)C(CC[C@@H]5C4CC[C@]4(C)[C@@](O)(C6=CC(=O)OC6)CC[C@]54O)C[C@H]3OC2O1` (stereo not given in full), the Potency was 1590 nM (active).
In the case of `C[C@]12CC[C@H]3[C@@H](CCC4=CC(=O)CC[C@@]43C)[C@@H]1CC[C@H]2O`, the Potency is 2590 nM (active).
With `N#CC(O[C@@H]1O[C@H](CO)[C@@H](O)[C@H](O)[C@H]1O)c1ccccc1` (stereo not given in full), the Potency result is “inactive”.
On the same count and under the same terms, the result for `C[N@@+]1(CC2CC2)CC[C@]23c4c5ccc(O)c4O[C@H]2C(=O)CC[C@@]3(O)[C@H]1C5` reads “inactive”; that for `NC(=O)c1ncn2c1CN=C(c1ccccc1Br)c1cc(F)ccc1-2`, “inactive”; that for `Fc1cc(F)c2c(c1)C1C=CCC1C(c1cccnc1)N2` (stereo not given), 4610 nM (active).
For `C=CCN1CC[C@]23c4c5ccc(O)c4O[C@H]2[C@@H](O)CC[C@@]3(O)[C@H]1C5`, the Potency result is “inactive”.
As to `CC(=O)OC[C@]12C[C@H](OC(=O)CC(C)C)C(C)=C[C@H]1O[C@@H]1[C@H](O)[C@@H](OC(C)=O)[C@@]2(C)[C@@]12CO2`, the Potency was 25.2 nM (active).
Same read-out and setting: to `COC1CC(OC2CCC3(C=O)C(CCC4C3CCC3(C)C(C5=CC(=O)OC5)CCC43O)C2)OC(C)C1O` (stereo not given) belongs 178 nM (active); to `C[C@@H](N)C(=O)c1ccccc1`, “inactive”; to `COc1ccc(C(C)(C)C)cc1CN[C@H]1C2CCN(CC2)[C@H]1C(c1ccccc1)c1ccccc1`, 18400 nM (active).
Take `CNc1ccc2oc(C[C@H]3O[C@@]4(CC[C@H]3C)O[C@H](C(C)C(=O)c3ccc[nH]3)[C@H](C)C[C@H]4C)nc2c1C(=O)O` (stereo not given in full): the Potency is 2060 nM (active).
`COc1cccc(NCC(F)Cn2c3ccc(Br)cc3c3cc(Br)ccc32)c1` (stereo not given): the Potency is 14600 nM (active).
Regarding `O=C(OC[C@H]1O[C@@H](Oc2ccc(O)cc2CO)[C@H](O)[C@@H](O)[C@@H]1O)c1ccccc1`, the Potency result was “inactive”.
For `CCOC(=O)c1ccc(-c2ccc(OC(=O)N(C)Cc3cccc(-c4ccncc4)c3)cc2)cc1`, the Potency entry was “inactive”.
As for `COc1ccc(OC)c(C[C@H](C)N)c1`, the Potency entry was “inactive”.
Consider `Nc1ccn(CC(CO)OCP(=O)(O)O)c(=O)n1` (stereo not given), for which the Potency result was “inactive”.
Same read-out and setting: to `CCC(C)(O)C1(C(=O)O)COC(=O)C1` (stereo not given) belongs “inactive”.
Consider `COc1ccc(CC2C(=O)NC(C)C(=O)N(C)C3Cc4ccc(cc4)Oc4cc(ccc4OC4OC(CO)C(O)C(O)C4O)CC(C(=O)NC(C)C(=O)NC(CCC(=O)O)C(=O)N2C)N(C)C3=O)cc1` (stereo not given), for which the activity change, negative = cytotoxicity is -22.7% [at 9.29 µM] (inactive).
In the case of `OCCN(CCO)CCO`, the Potency result was “inactive”.
On the same count and under the same terms, the result for `CC(=O)N1N=C(c2ccc(N)cc2)c2cc3c(cc2C[C@H]1C)OCO3` reads “inactive”; that for `Cc1ccc2c(c1)[C@H]1CN(C)CC[C@H]1N2C(=O)CSc1nnnn1-c1ccc(Cl)cc1`, “inactive”; that for `CO[C@H]1[C@H](O)[C@H](O[C@H]2CC[C@]3(C=O)C4CC[C@]5(C)[C@H](C6=CC(=O)OC6)CC[C@]5(O)C4CC[C@@H]3C2)O[C@@H](C)[C@@H]1O` (stereo not given in full), 25.2 nM (active).
Turning to `CC1=CC2(O)/C=C/C(C)(O)C(O)C(O)/C=C/C(=O)OC23C(=O)NC(CC(C)C)C3C1C` (stereo not given), the Potency result is “inactive”.
Turning to `CC1=CC2/C=C(\C)CCC(O)C(O)C(O)CC(=O)C23C(=O)NC(CC(C)C)C3C1C` (stereo not given), the Potency entry was “inactive”.
`CC(=O)OC[C@]12[C@H](OC(C)=O)C(=O)[C@@H]3[C@@H](O)[C@@]14O[C@@]3(C)COC(=O)c1cccnc1[C@@H](C)[C@H](C)C(=O)O[C@@H]([C@H](OC(C)=O)[C@@H]2OC(C)=O)[C@]4(C)O`: the Potency entry is “inactive”.
On the same count and under the same terms, to `COc1ccc2c3c([nH]c2c1)C(C=C(C)C)N1C(=O)C2CCCN2C(=O)C1C3` (stereo not given) belongs “inactive”.
Same read-out and setting: the result for `CC(=O)O[C@@H]1CC2C(C)(C)C(=O)C=C[C@]2(C)C2CC[C@]3(C)C(=CC(=O)O[C@H]3c3ccoc3)[C@@]21C` (stereo not given in full) reads 14600 nM (active); that for `COC1CC(O[C@H]2CC[C@]3(C=O)C4CC[C@]5(C)[C@@H](C6=CC(=O)OC6)CC[C@]5(O)[C@@H]4CC[C@@H]3C2)OC(C)C1O[C@@H]1O[C@H](CO)[C@@H](O[C@@H]2O[C@H](CO)[C@@H](O)[C@H](O)[C@H]2O)[C@H](O)[C@H]1O` (stereo not given in full), 123 nM (active).
As to `CC(C)[C@H]1OC(=O)[C@H](Cc2ccccc2)N(C)C(=O)[C@@H](C(C)C)OC(=O)[C@H](Cc2ccccc2)N(C)C(=O)[C@@H](C(C)C)OC(=O)[C@H](Cc2ccccc2)N(C)C1=O`, the Potency was 4850 nM (active).
`CC(O)(c1ccccc1)C(Cc1ccc(Cl)cc1)n1cncn1` (stereo not given): the Potency entry is “inactive”.
Take `CC(=O)O[C@H]1CC[C@H]2[C@@H]3CC[C@H]4CC(=O)C=C(C)[C@]4(C)[C@H]3CC[C@]12C`: the Potency entry is “inactive”.
Turning to `CCC1CN2CCc3cc(OC)c(OC)cc3C2CC1CC1=NCCc2cc(O)c(OC)cc21` (stereo not given), the Potency entry was “inactive”.
On to `COC1(C[S@@](=O)c2ccccc2)CCN(CCc2c[nH]c3ccc(F)cc23)CC1`, for which the Potency entry was “inactive”.
Turning to `C[C@@H]1O[C@@H](O[C@H]2CC[C@@]3(C)C(CC[C@@H]4C3CC[C@]3(C)[C@@H](C5=CC(=O)OC5)CC[C@]43O)C2)[C@H](O[C@@H]2O[C@H](CO)[C@@H](O)[C@H](O)[C@H]2O)[C@H](O)[C@H]1O` (stereo not given in full), the Potency was 485 nM (active).
In the case of `COc1cc(C[C@H](C)N)c(OC)cc1C`, the Potency result was “inactive”.
Still for that read-out and setting: the result for `CCN1C[C@]2(COC)CC[C@H](O)[C@@]34C5C[C@@H]6[C@@H](OC)C[C@@](OC(C)=O)(C5[C@@H]6OC(C)=O)[C@H]([C@H](OC)C23)[C@@H]14` (stereo not given in full) reads “inactive”; that for `CCC(=O)O[C@](Cc1ccccc1)(c1ccccc1)[C@H](C)CN(C)C`, 20000 nM (active); that for `CCCN(CCC)[C@@H]1CCc2ccc3[nH]c(C#N)cc3c2C1`, “inactive”.
As to `O.O.O.O=C([O-])C(O)C(O)C(=O)[O-].O=C([O-])C(O)C(O)C(=O)[O-].[K+].[K+].[Sb].[Sb]` (stereo not given), the Potency was 8200 nM (active).

For the origin of these results see PubChem BioAssay (NCATS).
